# SW480 rerep: inducers of DNA re-replication in SW480 colon cancer cells; SW480 DNA re-replication, Hoechst DNA content imaging, 48 h; Potency, µM (titrated, usually from 46.1 µM), for the others: top-dose re-replication activation, hits mostly activators; hit rate 1.8% among 340,000; also: % of control where 0% means no effect; nearly all actives have a fitted effect of over 55% in size
#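 Compounds, transferred as 23 nL by pin tool, were incubated with cells for 48 hr; DNA content per nucleus was then quantified by Hoechst staining and fluorescence plate imaging.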
# MCF10A rerep: induces DNA re-replication in MCF 10a normal breast cells; MCF 10A DNA re-replication, Hoechst nuclear intensity, 48 h; Potency, µM (doses to about 46.1 µM), for the others: at the highest dose activity, positive = re-replication, most hits filed as activators; hit rate 2.9% among 350,000; AID 624296; also: % of control where 0% means no effect; nearly all actives have a fitted effect of over 50% in size
# ELG1 repair inh: inhibitors of ELG1-dependent DNA repair in HEK293T cells; hit rate 2.3% among 330,000; Potency, µM (titrated, usually from 46.1 µM), for inactives: at the highest dose activity change, negative = inhibition, actives largely listed as inhibitors; AID 504467; HEK293T ELG1-luciferase reporter, luminescence, 16 h; DNA damage induced by 5-fluorouridine; also: % is scaled to controls: 0 for no effect and ±100 for the full control effect; nearly all actives have a fitted effect of over 55% in size
#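 In this reporter screen, reduction of luminescence relative to DMSO vehicle indicated activity. Compounds and 5-fluorouridine were added together to 2,000 cells per well, incubated for 16 hr at 37 °C, then developed with ONE-Glo.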
# KB-V1 cytotox: kills drug-selected multidrug resistant KB-V1 cells. Potency, µM (top dose mostly 46.1 µM), most hits filed as cytotoxic. hit rate 3.4% among 400,000. KB-V1 MDR cells viability, CellTiter-Glo, 72 h; also: % is scaled to controls: 0 for no effect and ±100 for the full control effect; nearly all actives have a fitted effect of over 60% in size
#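 Compound-treated KB-V1 multidrug-resistant cells, 72 h, 37 degrees C; viability by CellTiter-Glo. Fitted qHTS curves give the values.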
# KB-3-1 cytotox: kills parental KB-3-1 adenocarcinoma cells; KB-3-1 viability, CellTiter-Glo ATP luminescence, 72 h; Potency, µM (top dose mostly 46.1 µM), actives largely listed as cytotoxic; hit rate 1.4% among 400,000; AID 1347075; also: % is scaled to controls: 0 for no effect and ±100 for the full control effect; nearly all actives have a fitted effect of over 60% in size
#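 Cytotoxicity in the drug-sensitive parental line KB-3-1 was scored as loss of CellTiter-Glo luminescence following 72 h incubation with compound. Values come from curve fitting of normalized concentration-response data.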
# Active calls of the source: *; i = inactive; u = inconclusive; x = no result shown; [ ] = remark or other dose. Sampled rows, rich in hits. Any-hit rate of the full collection: about 8.2%. Calls follow the shape of the dose curve; as a rule, active = well fitted curve in the direction sought with a large enough effect; inconclusive = small, poorly fitted or top-dose-only effect, or another doubt; inactive = no such curve, though single readings can be large; an effect the other way counts as inactive or inconclusive. Potency is read from the fitted curve at half-maximal effect.
SMILES,SW480 rerep,MCF10A rerep,ELG1 repair inh,KB-V1 cytotox,KB-3-1 cytotox
CCOC(=O)/C(=N\Nc1ccc(Cl)cc1)c1csc(Nc2ccccc2)n1,u,4µM*,0%,i,i
Cc1[nH]n(-c2ccc(Br)cc2)c(=O)c1/C=N/NC(=O)c1ccccc1,u,-2%,u,1.3µM*,7.3µM*
CCOc1cc(NC(=O)c2ccco2)c(OCC)cc1NC(=O)CCc1ccccc1OC,2%,u,21µM*,i,i
O=C1/C(=C/c2ccccn2)COc2ccccc21,u,u,u,i,i
O=C(CN1CCOCC1)Nc1ccc(Oc2ccccc2)cc1,-4%,u,15%,i,i
COc1ccc(OC)c(NC(=O)c2nc(S(=O)(=O)Cc3ccccc3F)ncc2Cl)c1,x,x,x,i,u
CCOc1ccc(CCNC(=O)Cc2ccc(NC(=O)N3CCSc4ncccc43)cc2)cc1,x,x,x,i,i
CN1/C(=C\C(=O)CSc2nnc(NCc3ccccc3)s2)C(C)(C)c2ccccc21,10%,18µM*,18µM*,u,i
COc1ccc(NS(=O)(=O)c2c(C)nc3scc(C)n3c2=O)cc1,x,x,x,i,i
C=C1C(=O)[C@@]23[C@H](O)C[C@@H]4C(C)(C)CC[C@H](O)[C@@]4(C)[C@@H]2CC[C@@H]1[C@H]3O,u,0.52µM*,6.5µM*,i,i
CCc1ccc(/C=N/NC(=O)c2cc(-c3ccccc3OC)nc3ccccc23)s1,1%[9.22 µM],-1%,18µM*,i,u
CC1CCC(NC(=O)c2cccc(S(=O)(=O)N3CCN(c4ccc(F)cc4)CC3)c2)CC1 (centres undefined),0%,11%,u,i,u
CS(=O)(=O)N(CC(=O)NCCSC1CCCCC1)c1cccc(F)c1,-6%,u,-11%,15µM*,i
Cc1ccc2c(C)c(C(=O)N(Cc3ccc(F)cc3)C3CCS(=O)(=O)C3)oc2c1 (centres undefined),u,21%,u,u,u
O=[N+]([O-])C1C(c2ccccc2)C12c1ccccc1-c1ccccc12 (centres undefined),x,x,x,5.2µM*,u
Cc1c(Cc2ccccc2)sc(NC(=O)/C=C/c2cccc3ccccc23)c1C(N)=O,u,2.3µM*,u,u,9.2µM*
COc1cc(OC)c(N(C)S(=O)(=O)c2cccc(C(=O)OCc3c(C)noc3C)c2)cc1Cl,-2%,2%,18µM*,u,i
Cc1ccc(S(=O)(=O)N(CC(=O)NCCC2=CCCCC2)Cc2ccccc2)cc1,u,u,-7%,18µM*,u
COc1cccc(NC(=O)c2cc(-c3ccc(OC)cc3OC)nc3ccccc23)c1,4%,-5%,x,i,i
Cc1ccc(S(=O)(=O)N2CCN(CC(=O)NC3CCCc4ccccc43)CC2)cc1C (centres undefined),u,19%,u,u,u
CCOC(=O)c1ccc(NC(=O)Cn2nc(C)c3ccccc3c2=O)cc1,u,2%,3%,i,i
CC(NC(=O)COC(=O)c1cc(NS(=O)(=O)c2ccc(Cl)c([N+](=O)[O-])c2)ccc1O)C1CC2CCC1C2 (centres undefined),9.2µM*,6.5µM*,u,i,i
Cc1sc2nc(SCC(=O)C(C)(C)C)n(Cc3ccco3)c(=O)c2c1C,5.8µM*,5.8µM*,u,2.6µM*,u
Cc1ccnc(NC(=O)CNC(=O)c2ccccc2Br)c1,-7%,4%,u,i,i
CC1CCC2(CC1)NC(=O)N(CC(=O)NC(=O)Nc1ccc3c(c1)OCCO3)C2=O (centres undefined),3%,-5%,u,i,i
SMILES,SW480 rerep,MCF10A rerep,ELG1 repair inh,KB-V1 cytotox,KB-3-1 cytotox
CC(C)Nc1cccc(S(=O)(=O)N2CCCN(S(=O)(=O)c3ccc4c(c3)OCCO4)CC2)c1,x,x,x,i,i
COC(=O)C1=C(CN2CCN(C)CC2)NC(=O)NC1c1cc(C)ccc1C (centres undefined),1%,1%,7%,i,i
CCN(CC(=O)Nc1ccc(NC(C)=O)cc1)C(=O)c1ccc(N(C)S(=O)(=O)c2ccc(C)cc2)cc1,-9%,19%,x,i,i
CCOC(=O)c1c(NC(=O)COc2cccc(C)c2C)sc2c1CCC(CC)C2 (centres undefined),x,x,x,i,i
CCN1/C(=C/C=C/C=C/C=C/c2sc3ccccc3[n+]2CC)Sc2ccccc21,8%,u,u,i,16µM*
Nc1nnn(-c2ccccc2)c1-c1ccccc1,15µM*,-1%,x,i,i
Cc1ccc(C(C)C)c(OCCNCCc2ccccc2)c1,u,13µM*,u,i,i
CCc1ccc(-n2cccc2/C=C2/C(=N)N3C(=NC2=O)SN=C3S(C)(=O)=O)cc1,0%,u,-11%,i,i
Cc1ccc(C)c(NC(=O)CSc2nnc([C@@H]3CCCN3C(=O)OC(C)(C)C)o2)c1,0%,-3%,-12%,i,i
Cc1ccc(C(=O)N/N=C(\CC(C)C)c2ccccc2)cc1,23µM*,16%,25%,u,i
Cc1ccc(C)c(S(=O)(=O)/N=C2\C=C(NS(=O)(=O)c3ccccc3)C(=O)c3ccccc32)c1,u,u,23µM*,i,u
Cc1cccc(CS(=O)(=O)c2ncc(Cl)c(C(=O)Nc3c(C)cccc3C)n2)c1,u,u,-12%,u,u
CCN(C(=O)CSc1nc2nc(C)cc(C)n2n1)c1cccc(C)c1,4%,-9%,-1%,23µM*,i
COc1ccccc1NC(=S)NCCN1CCOCC1,-2%,10%,0%,i,i
Cn1cc([N+](=O)[O-])c(C(=O)Nc2cc(Oc3cccnc3)cc([N+](=O)[O-])c2)n1,10µM*,9.2µM*,3.2µM*,u,u
CCNC(=O)C1(C)CCCN1C(=O)c1cnc2ccccc2n1 (centres undefined),x,x,x,i,i
Cc1nn(-c2nc3ccccc3[nH]2)c(N)c1-c1ccc(Cl)cc1,u,u,u,18µM*,u
COc1ncccc1C(=O)N1CCCC(C(=O)Nc2cccc(-c3ccc(F)cc3)c2)C1 (centres undefined),x,x,x,u,i
CC1(C(=O)NCc2cccs2)Cc2c(-c3ccc4c(c3)OCO4)ccnc2O1 (centres undefined),x,x,x,u,5.2µM*
CN1CCN(C2=Cc3ccccc3Sc3cc(F)ccc32)CC1,-6%,-2%,-10%,u,u
CC(OC(=O)c1ccc(Cl)nc1)C(=O)Nc1ccc2c(c1)OCO2 (centres undefined),-3%,-1%,26%,i,i

# Assay outcomes: PubChem BioAssay, National Center for Advancing Translational Sciences (NCATS)
